HCV inh: inhibitors of hepatitis C virus infection; Potency, µM (series often up to 41.8 µM), without a hit: top-dose activity change, negative = inhibition, usual class: inhibitors; 340,000 tested, 3.4% active; Huh7.5.1 HCVcc-Cre infection, luciferase reporter, 44 h; AID 651820; note: potency is the fitted concentration of half-maximal effect; % is set by controls: 0 for no effect and ±100 for the full control effect
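After 44 h co-culture of compound, cells and HCVcc-Cre (~0.5 moi), substrate is added for 15 min at room temperature and luciferase measured over 15 sec. Cells were seeded at 1,000/well and pre-cultured 4 h.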
Shiga toxin inh: Shiga toxin inhibition | Vero cells, Shiga toxin protein synthesis inhibition reporter | inhibition, % at 38.7 µM | 290,000 tested, 9.2% active; in the data active = inhibition mostly above about 28%, no sharp cut-off; inactive = mostly below about 43%; note: 0% is about no effect
Pf growth 48h: P. falciparum growth inhibition at 48 hours (one generation); P. falciparum luciferase growth in erythrocytes, 48 h; Potency, µM (series often up to 28.7 µM), inactives show top-dose activity change, negative = inhibition, actives largely listed as inhibitors; 310,000 tested, 5.9% active; note: potency is the fitted concentration of half-maximal effect; % is set by controls: 0 for no effect and ±100 for the full control effect
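A one-generation exposure of luciferase-tagged malaria parasites in RPMI 1640/Albumax erythrocyte culture, 37 C and 5% CO2. Inhibition is inferred from decreased luminescence after adding detection reagent.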
Pf growth 96h: inhibits malaria parasite growth, 96 h; P. falciparum luciferase reporter growth, 96 h; Potency, µM (doses to about 28.7 µM), for the others: top-dose activity change, negative = inhibition, hits mostly inhibitors; 320,000 tested, 6.9% active; AID 504834; note: potency is the fitted concentration of half-maximal effect; % is set by controls: 0 for no effect and ±100 for the full control effect
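Cell-based qHTS: luciferase-tagged P. falciparum in erythrocytes (2% hematocrit, 0.05% parasitemia final) incubated with compounds for 96 hours, 37 C, 5% CO2; luciferase detection reagent then added and luminescence measured.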
Cycloheximide cs: counter-screen hit for Shiga toxin inhibitors, cycloheximide. cell reporter, cycloheximide protein synthesis inhibition counterscreen. max response, %. 300,000 tested, 12% active; in the data active = max response mostly above about 13%, no sharp cut-off; inactive = mostly below about 14%; note: read at 38.3 µM for the half of the compounds with a filed dose; 0% is about no effect
HCMV inh: blocks human cytomegalovirus replication | HFF cells, HCMV-luciferase reporter, 72 h; stronger effect = lower value | activity change, negative = inhibition, % at 57.5 µM | 410,000 tested, 4.5% active; in the data active = activity change below about -60%; inconclusive = no clear call, values can overlap the other calls; inactive = above about -39%; note: % is set by controls: 0 for no effect and ±100 for the full control effect
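Steps: HFFs plated, 16 h 37C; compounds added; HCMV-luciferase added to MOI 1 PFU/cell; 72 h 37C; OneGlo reagent, 5 min room temperature; luminescence read, normalized to controls.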
The depositor's hits bear a star; i = inactive; ? = inconclusive; nt = no result given; [ ] = dose if it differs, or a comment. Hits are enriched below; roughly 21% of the tested compounds scored in any of these assays. Unless noted, calls come from the whole dose curve; as a rule, active = well fitted inhibition curve with a large enough effect; inconclusive = small, poorly fitted or top-dose-only effect, or another doubt; inactive = no such curve, though single readings can be large or run the other way.

SMILES	HCV inh	Shiga toxin inh	Pf growth 48h	Pf growth 96h	Cycloheximide cs	HCMV inh
CC(=O)Oc1ccc(C)cc1-n1nc2ccccc2n1	6.2%	130.9*	205.2%	-10.7%	60.5*	27.1
Cc1cc(C)c(/C=N/NC(N)=O)c(C)c1/C=N/NC(N)=O	5.2%	-2.7	9.1%	?	-1.1	?
CCOc1ccc(N/N=C(/C#N)C(N)=O)cc1	20.7%	45.9*	74.2%	42.0%	30.6*	38.3
COCCCN1CN=C(NS(=O)(=O)c2ccc(NC(C)=O)cc2)NC1	nt	nt	nt	nt	nt	-3.2
CC(C)Cn1c(N)c(C(=O)COC(=O)[C@H](C)NC(=O)c2ccccc2Cl)c(=O)n(C)c1=O	2.8%	nt	-0.4%	3.2%	nt	-23.3
CCCCN(C)Cc1c(C(=O)N2CCc3ccccc3C2)nc2ccc(Cl)cn12	-0.9%	44.9	?	-8.7%	-3.1	-13.7
CCOc1ccc(S(=O)(=O)N2CCCC(C(=O)NCc3ccncc3)C2)cc1Cl (stereo unspecified)	-11.1%	-5.9	1.6%	?	0.8	-30.6
CCOc1ccc(-c2c(=O)n(OCc3ccccn3)c3ccccc3[n+]2[O-])cc1	-9.0%	50.5*	?	?	17.1	-24.3
CCC(C(=O)Nc1ccon1)c1ccccc1 (stereo unspecified)	-0.9%	-1.5	13.4%	-28.0%	-2.9	36.6
O=C(CCN1CCN(c2ccccc2)CC1)Nc1ccccc1F	12.4%	5.1	2.4%	7.5%	-1.7	-10.2
O=C(NC1CC1)c1cc2ccccc2o1	3.0%	43.0*	46.3%	-8.1%	15.1*	24.8
O=C(Nc1ccc(-c2nc3ccccc3o2)cc1)c1ccc(N2CCOCC2)c([N+](=O)[O-])c1	?	24.2	-3.5%	?	8.5*	?
C=C(C)COc1ccc(-c2ncncc2-c2ccc(Cl)cc2)c(O)c1	?	-10.9	5.22µM*	2.33µM*	-0.3	?
CCN(CC)C(=O)CN(c1cc2c(cc1OC)oc1ccccc12)S(=O)(=O)c1ccccc1	10µM*	43.0	9.28µM*	10.4µM*	-2.1	24.2
Cc1ccc(CNC(=O)c2c(Nc3c(C)cccc3C)sc(C(=O)c3ccccc3)c2N)cc1	nt	nt	nt	nt	nt	2.9
Cc1cc(N(C(=O)c2ccco2)C(C(=O)NC2CCCCC2)c2ccccc2)ccc1-n1cnnn1 (stereo unspecified)	1.5%	60.0	9.28µM*	nt	4.5	-1.2
O=C(NC1CCCCCC1)c1ccc(CN2CCOCC2)cc1	2.1%	95.9*	54.1%	10.4µM*	40.6*	18.2
CN1CCC(OC(=O)COc2ccccc2)CC1	12.8%	-21.8	8.9%	11.7µM*	-1.4	-2.0
O=C(CCSc1nc(-c2ccco2)cc(C(F)(F)F)n1)NCc1cccs1	10µM*	-5.0	?	?	-1.4	-17.1
CC12CCC(=O)C=C1CCC1C2CCC2(C)C(c3csc(N)n3)CCC12 (stereo unspecified)	10µM*	nt	nt	nt	nt	-93.0*
O=C(c1cccs1)N1CCCc2cc(NS(=O)(=O)c3ccc(Cl)cc3)ccc21	nt	nt	nt	nt	nt	-32.7
O=C1CC(c2ccco2)CC(O)=C1C=NCCO (stereo unspecified)	-11.8%	-46.6	73.7%	-7.0%	-3.9	-7.9
CCC(C)(C)NC(=O)CSc1nc(Cc2ccccc2)nc2ccccc12	-25.6%	-2.5	?	?	1.3	-71.6*
c1ccc(CSc2ncccn2)cc1	0.3%	6.3	9.8%	4.4%	19.3*	-2.7
O=C(CN1C(=O)S/C(=C\c2ccccc2F)C1=O)NC1CCS(=O)(=O)C1 (stereo unspecified)	18.8%	17.1	25.7%	-17.1%	1.2	-61.9*
SMILES	HCV inh	Shiga toxin inh	Pf growth 48h	Pf growth 96h	Cycloheximide cs	HCMV inh
Cc1ccc(-c2nnc(Nc3ccccc3)c3ccccc23)cc1S(=O)(=O)N1CCN(C)CC1	nt	nt	nt	nt	nt	-17.3
CCCNC(=O)C12CCC(C)(c3nc4cc(C)c(C)cc4nc31)C2(C)C (stereo unspecified)	12.5%	-2.9	-29.9%	2.1%	6.1	36.1
COc1cccc(NC(=O)CN(C)C(=O)c2cn(-c3ccccc3)nc2-c2cccs2)c1	?	nt	?	-25.6%	nt	-26.0
COc1cc(NC(=O)C2CCN(c3cnccn3)CC2)cc(OC)c1OC	2.9%	-4.3	-11.7%	-20.9%	1.1	?
N#Cc1ccc2c(c1)C[C@]1(CCCCN3C(=O)c4ccccc4C3=O)Oc3c(c(=O)oc4ccc(F)cc34)C2O1	nt	i	1.9µM*	?	-1.6	nt
Cc1cc(C)cc(Oc2ccc(N)cc2)c1	2µM*	12.2	26.6%	11.7µM*	9.3	32.4
C=CCc1cc(OC)ccc1OCCOCCN1CCc2ccccc2C1	-18.6%	-6.4	36.9%[5.75 µM]	13.1µM*	-1.6	-39.2
CCOC(=O)c1cnc(-c2cccc(OC)c2)[nH]c1=O	3.4%	11.7	17.8%	?	15.1*	-19.5
COc1ccc(NC(=O)c2ccc3c(c2)CCN3S(=O)(=O)c2ccccc2)cc1	?	-7.4	?	7.9%	-2.0	-36.1
Cn1c(N)c(N=Cc2ccccc2)c(=O)n(C)c1=O	14.0%	nt	nt	nt	nt	-19.5
CC(=O)C1=C(S(=O)(=O)c2ccc(C)cc2)CS(=O)(=O)C1	-8.7%	29.2	4.8%	3.6%	20.1*	-100.1*
Cc1ccc(N2CCN(C(=O)c3cc4cc5ccc(C)cc5nc4s3)CC2C)cc1 (stereo unspecified)	nt	nt	nt	nt	nt	1.0
CC(=O)c1ccc(N2CCN(C(=O)c3nn(C)c4c3CS(=O)(=O)c3ccccc3-4)CC2)cc1	?	-9.1	?	?	-5.6	-22.4
CC(C)Oc1ccc(C(=O)Nc2ccc3c(c2)CCCN3C(=O)c2cccs2)cc1	nt	nt	nt	nt	nt	-89.3*
COc1ccc(NC(=O)CN2C(=O)CSC(C)C2=O)c(OC)c1 (stereo unspecified)	-6.5%	-6.7	31.4%	51.9%	4.1	?
O=C(NCCC1=CCCCC1)c1ccc([N+](=O)[O-])cc1	6.9%	131.1*	125.7%	-2.3%	75.1*	-17.0
CCN1C(=O)N/C(=C/c2ccc(C)o2)C1=O	14.0%	11.8	22.7%	22.4%	0.6	29.7
O=C(Cn1c2[n+](c3ccc(C(F)(F)F)cc31)CCCCC2)c1ccc2c(c1)OCCO2	1.8%	-9.6	?	?	4.9	-39.4
COc1ccc(CC2(CO)CCN(CC3=Cc4cc(Cl)ccc4OC3)CC2)cc1	4.47µM*	-6.8	0.0%	25.1%	-3.8	?
COCCNC(=S)NCCc1ccc(Cl)cc1Cl	-1.1%	10.2	-17.8%	-18.1%	8.1	-9.1

Screens deposited in PubChem by National Center for Advancing Translational Sciences (NCATS).
